RAM inhibit – inhibitors of the yeast RAM network, primary screen, dse1pr::URA3 reporter, 5-FOA selection | S. cerevisiae dse1pr::URA3 reporter, 5-FOA growth OD615, 2 d; analog-sensitive cbk1-as2 kinase mutant strain | inhibition, % at 50 µM | 190,000 compounds, 1.8% hits | AID 868, 2007;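 active means inhibition above a set limit, 3 SD over mean compound inhibition, cut at about 8.4% in these data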;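 further: 0% = DMSO-only wells with no growth and 100% = 10 µM 1-NA-PP1 full growth; inhibition rescues growth on 5-FOA so higher OD means more RAM inhibition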
EP2 antag – human EP2 receptor antagonists, primary screen, TR-FRET cAMP, C6 glioma cells; Prostaglandin E2 receptor EP2 subtype (Homo sapiens), P43116; C6 glioma cells expressing human EP2; cells stimulated with saturating PGE2; inhibition, % at 25 µM; 260,000 compounds, 0.52% hits; AID 1422, 2008;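 active means percent inhibition above 40 after rounding to a whole number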;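 further: rat C6 glioma host cells with rolipram phosphodiesterase inhibitor present; the protocol text gives 20 µM as final concentration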
PG9 binder – binders of HIV-1 gp120 antibody PG9, primary screen, biochemical, TR-FRET; HIV-1 gp120 / PG9 antibody interaction; 360,000 compounds, 0.43% hits; TR-FRET gp120-PG9 antibody binding; inhibition, % at 6.7 µM; AID 624416, 2012; in the data active means inhibition above about 8.5%
Rev-erbA mod – modulators of Rev-erb alpha DNA binding, primary screen, biochemical, FITC-DNA, fluorescence polarization, uHTS. activity, % at 10 µM. Nuclear receptor subfamily 1 group D member 1 (Homo sapiens), P20393. Rev-erbα–FITC-DNA binding, 90 min. 370,000 compounds, 0.79% hits. AID 1259318, 2017;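 active means activity above about 14%, limit read from the data; passing the limit was not always enough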;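 further: 0% = DMSO wells with 35 nM protein and 100% = DMSO wells with 750 nM protein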
Target sequence (P20393 whole entry, looked up): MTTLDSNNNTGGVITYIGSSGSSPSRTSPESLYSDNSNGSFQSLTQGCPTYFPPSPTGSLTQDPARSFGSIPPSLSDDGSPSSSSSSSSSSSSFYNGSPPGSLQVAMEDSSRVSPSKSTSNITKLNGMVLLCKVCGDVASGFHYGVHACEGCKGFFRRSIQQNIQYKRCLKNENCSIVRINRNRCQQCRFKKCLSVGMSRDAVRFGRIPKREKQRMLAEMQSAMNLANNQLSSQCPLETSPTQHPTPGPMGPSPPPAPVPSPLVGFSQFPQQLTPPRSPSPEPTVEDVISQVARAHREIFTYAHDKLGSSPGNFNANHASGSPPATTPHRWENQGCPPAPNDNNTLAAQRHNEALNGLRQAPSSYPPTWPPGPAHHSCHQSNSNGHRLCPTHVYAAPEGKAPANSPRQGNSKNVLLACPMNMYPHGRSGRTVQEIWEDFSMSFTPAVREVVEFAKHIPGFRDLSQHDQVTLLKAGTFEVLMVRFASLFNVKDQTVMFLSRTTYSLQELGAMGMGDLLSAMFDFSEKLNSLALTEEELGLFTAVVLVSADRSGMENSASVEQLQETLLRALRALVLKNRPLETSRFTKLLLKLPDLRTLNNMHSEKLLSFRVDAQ
SKN-1 block – suppressors of acrylamide-induced Pgst-4::GFP reporter in worms, primary screen, SKN-1 inhibitor project, whole organism, uHTS, GFP/RFP fluorescence ratio, strain VP596; C. elegans VP596 Pgst-4::GFP/RFP ratio, 24 h; inhibition, % at 21.8 µM; 360,000 compounds, 0.49% hits;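 active means interference check ratio from 0.5 to 1.5 plus GFP to RFP signal ratio inhibition reaching or exceeding a fixed threshold, cut at about 30% in these data, passing the limit was not always enough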
EP2 mod – EP2 receptor modulators, cAMP readout, primary screen, cell-based, HTRF cAMP, PGE2 stimulation. EP2-expressing cells, cAMP HTRF FRET, PGE2 co-stimulation. induction, % at 25 µM. 260,000 compounds, 0.83% hits. AID 940, 2007;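 active means compounds whose cAMP rise, as percent of the full-agonist control response, exceeds 60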;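 further: rat C6 glioma line stably carrying human EP2 under a CMV promoter; the protocol text gives 20 µM as final concentration; 100% = response of wells given 1 µM PGE2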
PG9 bind confirm – binders of anti-gp120 antibody PG9, confirmation, biochemical, TR-FRET; shares compounds with PG9 binder; TR-FRET PG9 antibody binding; inhibition, % at 6.7 µM; 1,500 compounds, 90% hits; AID 651571, 2012; in the data active means inhibition above about 9%
PGV04 Ab binding – binders of control antibody PGV04, counter-screen for PG9 antibody binder project, biochemical, TR-FRET, distinct HIV envelope site | shares compounds with PG9 binder | TR-FRET PGV04 antibody-gp120 binding | inhibition, % at 6.7 µM | 1,500 compounds, 95% hits; in the data active means inhibition above about 9.5%
An asterisk follows results filed as active. Hits are enriched below; roughly 2.9% of the tested compounds scored in any of these assays.

Screening CCN=C1Sc2nc3ccc(OCC)cc3cc2CN1CC1CCCO1 (stereo not drawn) returned EP2 antag 11 and EP2 mod 4.
CCOC(=O)N1CCN(S(=O)(=O)c2ccc(C(C)C)cc2)CC1 was read as EP2 antag 9 and EP2 mod -17.
Screening O=C(CCN1C(=O)/C(=C\c2ccccc2)SC1=S)NNC(=O)c1ccncc1 returned EP2 antag 15, PG9 binder -6, Rev-erbA mod -3, SKN-1 block -5 and EP2 mod -43.
`COc1ccc(C(=O)COC(=O)CCN=C2NS(=O)(=O)c3ccccc32)c(OC)c1` gave PG9 binder 17*, Rev-erbA mod 2, SKN-1 block 1, PG9 bind confirm 31* and PGV04 Ab binding 45*.
C=CCOc1ccc(C2C(C(=O)c3ccc(C)o3)=C(O)C(=O)N2Cc2cccnc2)cc1 (stereo not drawn) was read as PG9 binder 11*, Rev-erbA mod -4, SKN-1 block 13, PG9 bind confirm 27* and PGV04 Ab binding 31*.
For CC(C)Oc1ccc(C2C(C(=O)c3ccco3)=C(O)C(=O)N2Cc2cccnc2)cc1 (stereo not drawn) the results were RAM inhibit 1, EP2 antag 12, PG9 binder 9.3*, Rev-erbA mod 5, SKN-1 block 20, EP2 mod 42, PG9 bind confirm 15* and PGV04 Ab binding 19*.
Screening COCCN1CCC(CO)C1 (stereo not drawn) returned PG9 binder 10*, Rev-erbA mod -2, SKN-1 block -5, PG9 bind confirm 8 and PGV04 Ab binding 11*.
Cc1nc2c(c(=O)[nH]1)CCN(Cc1ccc(F)cc1)C2 was read as EP2 antag 5 and EP2 mod -29.
`CN(C)CCCNCc1cc2c(-c3ccc(F)cc3)nn(-c3ccccc3)c2[nH]c1=O` gave EP2 antag 9 and EP2 mod -69.
`COc1ccc(-c2cc(C(=O)NC3CC3)c3ccccc3n2)cc1` gave PG9 binder 0, Rev-erbA mod 1 and SKN-1 block 3.
For CCCOc1ccc(C(CC(=O)O)NC(=O)c2sc3ccccc3c2Cl)cc1 (stereo not drawn) the results were RAM inhibit 8, EP2 antag 9, PG9 binder 11*, Rev-erbA mod -1, SKN-1 block 5, EP2 mod 19, PG9 bind confirm 15* and PGV04 Ab binding 21*.
`CCOc1cc2[nH]c(=S)n(Cc3ccc(C(=O)NCCCOC)cc3)c(=O)c2cc1OCC` gave PG9 binder 23*, Rev-erbA mod 13, SKN-1 block -16, PG9 bind confirm 8 and PGV04 Ab binding 13*.
CCC(c1nnnn1C(C)(C)C)N(Cc1cc2cc(C)c(C)cc2[nH]c1=O)CC1CCCO1 (stereo not drawn) was read as EP2 antag 15 and EP2 mod 30.
COc1ccc2c(c1)CCC1(C)CC(=O)C(Br)=C21 (stereo not drawn) was read as PG9 binder 14*, Rev-erbA mod 11, SKN-1 block 16, PG9 bind confirm 24* and PGV04 Ab binding 47*.
CCOc1ncccc1C(=O)Nc1ccc(S(=O)(=O)N2CCCC2)cc1 was read as RAM inhibit 3, EP2 antag 10, PG9 binder 9.6*, Rev-erbA mod 15, SKN-1 block 2, EP2 mod 21, PG9 bind confirm 13* and PGV04 Ab binding 18*.
`Cc1cc(N2C(=O)C(O)=C(C(=O)c3ccco3)C2c2ccccc2F)no1` (stereo not drawn) gave PG9 binder 10*, Rev-erbA mod -4, SKN-1 block -6, PG9 bind confirm 9.8* and PGV04 Ab binding 28*.
Screening O=C(NCCc1ccccc1)[C@@H]1C=CCN1C(=O)c1cccs1 returned EP2 antag 12 and EP2 mod -20.
For CCCCC(=O)Nc1ccc(C(=O)Nc2ccc(S(=O)(=O)N3CCCC3)cc2)cc1 the results were RAM inhibit 8.6*, EP2 antag 9, PG9 binder 18*, Rev-erbA mod 9, SKN-1 block -16, EP2 mod -6, PG9 bind confirm 19* and PGV04 Ab binding 38*.
Cc1ncc(-c2ccncc2)c(C2CCN(C(=O)c3ccc4c(c3)OCO4)CC2)n1 was read as EP2 mod -49.
For O=C(NC1CCCCC1)C(c1ccccc1F)N(CC1CCCO1)C(=O)Cn1nnc2ccccc21 (stereo not drawn) the results were EP2 antag 12 and EP2 mod 11.
`O=C(O)c1cc2ccccc2c2cc(Br)ccc12` gave EP2 antag 20, PG9 binder 23*, Rev-erbA mod 0, SKN-1 block 3, EP2 mod -4, PG9 bind confirm 28* and PGV04 Ab binding 36*.
For CC(=O)c1ccc(NC(=O)c2ccc(S(=O)(=O)N3CCCC3)cc2)cc1 the results were RAM inhibit 2, EP2 antag 6, PG9 binder -3, Rev-erbA mod 4, SKN-1 block -17 and EP2 mod 2.
For COc1ccc(N=Cc2c(O)c3ccccc3oc2=O)cc1 the results were RAM inhibit 3, EP2 antag 5, PG9 binder 32*, Rev-erbA mod 3, SKN-1 block 26, EP2 mod 8, PG9 bind confirm 27* and PGV04 Ab binding 39*.
CCn1c(SCC(=O)Nc2cccc(C)c2C)nnc1-c1ccco1 was read as EP2 antag 10 and EP2 mod -18.
Screening Cc1ccc(NC(=O)CSc2nnc(-c3ccncc3)n2C)cc1C returned RAM inhibit 0, EP2 antag 7, PG9 binder 17*, Rev-erbA mod 4, SKN-1 block -3, EP2 mod 31, PG9 bind confirm 15* and PGV04 Ab binding 40*.
`CCn1cnc2sc(C(=O)Nc3ccccc3OC)c(C)c2c1=O` gave EP2 antag 12, PG9 binder 53*, Rev-erbA mod 3, SKN-1 block 0, EP2 mod 31, PG9 bind confirm 46* and PGV04 Ab binding 65*.
`CCC(CN1CCOCC1)NC(=O)Cc1csc(-c2cccnc2)n1` (stereo not drawn) gave EP2 antag 8 and EP2 mod 17.
